The structures appear in SMILES notation.

For one experiment, the system named is Human papillomavirus type 1a protein E7 (residues 44-93). In words: small molecules binding HPV E7 44-93 – biochemical, small-molecule microarray, residues 44-93, 635 nm fluorescence, primary screen (AID 1108).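 Note: E7 fragment applied at 1 µg/mL in TBST for 1 h at 4 C; score combines spot fluorescence with its signal to noise ratio.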 The conditions noted are these: fluorescence 635 nm, higher = more signal.
`COCCOC(=O)N1C(=O)[C@@]2(c3cc(C#CCCO)ccc31)[C@H](c1ccc(O)cc1)N1[C@H](c3ccccc3)[C@H](c3ccccc3)OC(=O)[C@H]1[C@@H]2C(=O)Nc1nc2ccccc2s1` had a composite z-score of 1.37.
Same read-out and setting: as for `COc1cc2c(cc1OC)CN(C(=O)[C@@H]1[C@H]3C(=O)O[C@H](c4ccccc4)[C@H](c4ccccc4)N3[C@H](c3ccccc3OCCO)[C@@]13C(=O)Nc1ccccc13)CC2`, the figure is 1.01; as for `COc1ccc([Si](C)(C)[C@H]2[C@H](CCO)O[C@@]3(C(=O)N(Cc4ccc(N5CCCCC5=O)cc4)c4ccccc43)[C@@H]2C)cc1`, 0.247; as for `CCCCO[C@H]1C[C@H]2C(Br)=C[C@@]1(CO)C(=O)[C@]21CO1`, -0.122.
Consider `CCOC(=O)C[C@H]1[C@H](OC(=O)c2ccccc2-c2ccccc2)[C@@H](NC(=O)C2CCCCC2)c2cc(OCCCO)ccc2N1C(=O)c1ccccc1`, for which the composite z-score is 0.0771.
The same measure, in the same setting: as for `CO[C@H]1COC(=O)[C@H](C)NC(=O)CC=C[C@@H](C)[C@H](NS(=O)(=O)c2ccc(C)cc2)COC(=O)[C@@H](OCc2ccccc2)C=C[C@@H]1C`, the figure is -0.117; as for `CC(C)CNC(=O)[C@@]1(C)c2ccccc2C(=O)N(Cc2ccc(OC(F)(F)F)cc2)[C@H]1c1ccc(CO)cc1`, -1.2; as for `CC(C)C[C@@H]1NC(=O)[C@H]2C[C@@H](C(=O)NCCCCCC[N+](C)(C)C)[C@@H](c3ccc(O)cc3)N2C1=O`, 0.183.
On the same count and under the same terms, with `C=CC[C@@]1(C(=O)NCC(O)CO)N=C(c2ccc(OCCCO)cc2)O[C@@H]1c1ccccc1CN=[N+]=[N-]` (stereo partly specified) the figure was 1.43.

Tested on in the next experiment: not listed separately
In words: hepatitis C replication reporter changes, two-sided – Huh7 cells, luciferase reporter, HCV replication inhibitor project, primary screen (AID 1109).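 Note: huh7 hepatoma cells harbouring a luciferase neomycin HCV replicon reporter; luciferase luminescence as measure of HCV replicon replication; test concentration not given here.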 The conditions noted are these: Huh7 HCV replicon luciferase reporter, 48 h; higher = more signal. On the technique in general: A reporter such as luciferase makes a cellular process visible.
Regarding `COCCOC(=O)N1C(=O)[C@@]2(c3cc(C#CC4(O)CCCCCC4)ccc31)[C@H](C(=O)N1CCCCCCC1)[C@H]1C(=O)O[C@H](c3ccccc3)[C@H](c3ccccc3)N1[C@@H]2c1ccc(O)cc1`, the z-score was -0.937.
Consider `C=CCC(OC(C)=O)[C@@H]1[C@@H](N(Cc2cc3ccccc3o2)C(=O)Cc2ccc(F)cc2)c2cc(OCCCO)ccc2N1C(=O)c1ccc(-c2ccccc2)cc1` (stereo partly specified), for which the z-score turned out to be 0.591.
Still for that read-out and setting: as for `O=C(CS)NCCCCCNC(=O)[C@H]1C[C@H]2C(=O)N[C@@H](Cc3ccccc3)C(=O)N2[C@H]1c1ccc(O)cc1`, the figure is -0.488; as for `CO[C@H]1COC(=O)CC=C[C@@H](C)COC(=O)[C@@H](C)NC(=O)CC=C[C@@H]1C`, 0.325.
In the case of `CCC(=O)[C@]12O[C@@]3([C@@H]4C(=O)OCC[C@@H]41)N(Cc1ccccc1)C(C)=C(C(=O)OC)[C@@H](c1ccccc1)N3C2=O`, the z-score is 0.286.
Still for that read-out and setting: with `C[C@]1(C(=O)NCCN2CCOCC2)c2ccccc2C(=O)N(Cc2ccccc2)[C@H]1c1ccc(CO)cc1` the figure was -0.326; with `CC[C@H]1C2=C3C(CC[C@H]4C(OC)OC[C@](C)([C@@H]34)N(C(=O)OC(C)(C)C)C2)C(CO)C1CO` (stereo partly specified), -0.996.
Same read-out and setting: with `O=C1c2ccccc2[C@@]2(Cc3ccccc3N(CC(F)(F)F)C2=O)[C@H](c2ccc(CO)cc2)N1C1CCCCC1` the figure was -0.387; with `C=C(C(=O)CC[C@H](OC(=O)c1ccccc1-c1ccccc1C(=O)O)c1ccc(CO)o1)C(C)C`, -1.3.
Still for that read-out and setting: with `CC1=C([C@H](O)CCc2ccccc2)[C@H](CO)[C@@H]2C(=O)N(Cc3ccccc3)C(=O)[C@@H]2C1` the figure was -0.266; with `O=C1O[C@H](c2ccccc2)[C@H](c2ccccc2)N2[C@H]1[C@@H](C(=O)NC[C@H](O)c1ccccc1)[C@]1(C(=O)Nc3ccc(C#CC4=CCCCC4)cc31)[C@H]2c1ccc(OCCO)cc1`, -1.91.
`COc1cc(Cc2cc3c(c(CCc4ccccc4)n2)[Si](C(C)C)(C(C)C)OC3)cc(OC)c1OC` registered a z-score of -2.14.
Still for that read-out and setting: as for `CO[C@H]1O[C@H](CO)[C@@H](OC(=O)CCc2ccccc2)[C@@H]2OC(=O)[C@H](Cc3cccc(Br)c3)C/C=C/C[C@@H](Cc3cccc(Br)c3)C(=O)O[C@@H]12`, the figure is -0.93; as for `Cc1ccc(S[C@]2(C(=O)NCCCN(C)C)CC(=O)N(C3CCCCC3)[C@@H]2c2ccc(CO)cc2I)cc1`, -3.67; as for `COC(=O)[C@@]1(Cc2ccccc2CN=[N+]=[N-])N=C(c2ccc(OCCCO)cc2)O[C@H]1c1ccccc1N=[N+]=[N-]`, -1.53.
Same read-out and setting: with `CO[C@@H]1COC(=O)[C@H](C)NC(=O)CC=C[C@@H](C)[C@H](OC)COC(=O)[C@H](C)NC(=O)CC=C[C@H]1C` the figure was -0.0787; with `COCCOC(=O)N1C(=O)[C@@]2(c3cc(C#CCNC(N)=O)ccc31)[C@H](c1ccc(OCCO)cc1)N1[C@H](c3ccccc3)[C@H](c3ccccc3)OC(=O)[C@H]1[C@@H]2C(=O)Nc1nc2ccccc2s1`, -1.11.

The values are drawn from PubChem BioAssay.
